# Measurements taken from PubChem BioAssay (EPA / NIEHS).
# The source made the active and inactive calls. How the source made its calls: active means hit-call score of the fitted dose curve at least 0.9, where 1 is the maximum; inactive means score below 0.9.
# Legend:
# Details in all cases: mRNA level, 48 h; actives raise or lower the signal
# [1] = read-out: Heat shock 70 kDa protein 1 (HSPA1A), gene 3303; assay: LTEA_HepaRG_HSPA1A: Life Technologies and Expression Analysis (LTEA) Assay for Heat shock 70 kDa protein 1 (HSPA1A) using HepaRG (AID 2283502)
# Method in brief: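 HSPA1A induction in human HepaRG liver cells is measured after 48 h of chemical treatment (100 uM maximum, 0.5% DMSO vehicle). Expression comes from qRT-PCR normalized to endogenous controls.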
# [2] = read-out: 3-Hydroxy-3-Methylglutaryl-CoA Synthase 2 (HMGCS2), HMGCS2 (gene 3158); assay: LTEA_HepaRG_HMGCS2: Life Technologies and Expression Analysis (LTEA) Assay for 3-Hydroxy-3-Methylglutaryl-CoA Synthase 2 (HMGCS2) using HepaRG (AID 2283504)
# Method in brief: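 HepaRG, plated 48 h then switched to serum-free induction media; cmpd 8-pt, max 100 uM, 1/2-log, 0.5% DMSO, n=2, 48 h. HMGCS2 mRNA by Fluidigm TaqMan qRT-PCR, ACTB/GAPDH/POLR2A norm; bidirectional fit vs DMSO.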
# HGF (gene 3082) = assay: LTEA_HepaRG_HGF: Life Technologies and Expression Analysis (LTEA) Assay for Hepatocyte Growth Facto (HGF) using HepaRG (AID 2283505)
# Method in brief: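 Read-out is HGF transcript level by qRT-PCR, normalized to three housekeeping genes, fitted bidirectionally against 0.5% DMSO vehicle. Human HepaRG cells received test chemicals for 48 h at up to 100 uM.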
# [3] = read-out: Insulin Like Growth Factor 1 (IGF1), IGF1 (gene 3479); assay: LTEA_HepaRG_IGF1: Life Technologies and Expression Analysis (LTEA) Assay for Insulin Like Growth Factor 1 (IGF1) using HepaRG (AID 2283506)
# Method in brief: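 Using human HepaRG liver cells, IGF1 transcript induction or suppression is measured 48 h after dosing across eight concentrations capped at 100 uM. Values derive from bidirectional concentration-response fitting with DMSO as baseline.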
# [4] = read-out: Intercellular Adhesion Molecule 1 (ICAM1), ICAM1 (gene 3383); assay: LTEA_HepaRG_ICAM1: Life Technologies and Expression Analysis (LTEA) Assay for Intercellular Adhesion Molecule 1 (ICAM1) using HepaRG (AID 2283507)
# Method in brief: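 Readout is qRT-PCR mRNA level, normalized to three housekeeping genes and fitted bidirectionally against 0.5% DMSO vehicle. Human HepaRG cultures received compound for 48 h, top concentration 100 uM with half-log dilutions.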
# [5] = read-out: Insulin-like growth factor-binding protein 1 (IGFBP1), IGFBP1 (gene 3484); assay: LTEA_HepaRG_IGFBP1: Life Technologies and Expression Analysis (LTEA) Assay for Insulin-like growth factor-binding protein 1 (IGFBP1) using HepaRG (AID 2283508)
# Method in brief: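 Thawed HepaRG cells are plated for 48 h, switched to serum-free induction medium, then dosed in duplicate for another 48 h (100 uM top, half-log steps). Lysates in RLT go to qRT-PCR, and gain or loss of signal is fitted relative to vehicle.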
# [6] = read-out: Interleukin 6 (IL6), IL6 (gene 3569); assay: LTEA_HepaRG_IL6: Life Technologies and Expression Analysis (LTEA) Assay for Interleukin 6 (IL6) using HepaRG (AID 2283509)
# Method in brief: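 Differentiated human HepaRG cells, plated 48 h then switched to serum-free induction medium, were exposed in duplicate for 48 h to eight half-log concentrations up to 100 uM in 0.5% DMSO. IL6 mRNA measured by qRT-PCR, normalized to ACTB/GAPDH/POLR2A.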
# [7] = read-out: Interleukin 6 Receptor (IL6R), IL6R (gene 3570); assay: LTEA_HepaRG_IL6R: Life Technologies and Expression Analysis (LTEA) Assay for Interleukin 6 Receptor (IL6R) using HepaRG (AID 2283510);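 on AC50: TaqMan qRT-PCR signal normalized to ACTB GAPDH and POLR2A housekeeping genes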
# Method in brief: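 Concentration-response in human liver HepaRG cells: eight concentrations from 100 uM downward by half-logs, 48 h exposure, 0.5% DMSO vehicle. IL6R mRNA change measured by qRT-PCR and fitted in both directions relative to vehicle.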
# [8] = read-out: Potassium channel subfamily K member 1 (KCNK1), KCNK1 (gene 3775); assay: LTEA_HepaRG_KCNK1: Life Technologies and Expression Analysis (LTEA) Assay for Potassium channel subfamily K member 1 (KCNK1) using HepaRG (AID 2283511)
# Method in brief: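 Differentiated human HepaRG cells in serum-free induction medium were exposed in duplicate for 48 h to 8 half-log concentrations up to 100 uM in 0.5% DMSO. KCNK1 mRNA was measured by TaqMan qRT-PCR, normalized to ACTB, GAPDH and POLR2A, and fitted bidirectionally versus DMSO.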
# [9] = read-out: Keratin 19 (KRT19), KRT19 (gene 3880); assay: LTEA_HepaRG_KRT19: Life Technologies and Expression Analysis (LTEA) Assay for Keratin 19 (KRT19) using HepaRG (AID 2283512)
# Method in brief: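 KRT19 transcript levels, measured by Fluidigm qRT-PCR against three housekeeping genes, are fitted for gain or loss of signal relative to DMSO. Human HepaRG cells receive test chemicals (top 100 uM, half-log steps, 0.5% DMSO) for 48 hours.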
# [10] = read-out: JUN Transcription Factor, JUN (gene 3725); assay: LTEA_HepaRG_JUN: Life Technologies and Expression Analysis (LTEA) Assay for JUN Transcription Factor using HepaRG (AID 2283513)
# Method in brief: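 Human HepaRG liver cells receive test chemicals in 0.5% DMSO for 48 h across an eight-point range topping at 100 uM. Expression changes in JUN are scored in both directions against the DMSO vehicle.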
# [11] = read-out: Lipase C (LIPC), LIPC (gene 3990); assay: LTEA_HepaRG_LIPC: Life Technologies and Expression Analysis (LTEA) Assay for Lipase C (LIPC) using HepaRG (AID 2283514)
# Method in brief: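 Differentiated human HepaRG cells in serum-free induction medium were exposed in duplicate for 48 h to eight concentrations (top 100 uM, half-log steps, 0.5% DMSO). LIPC mRNA was quantified by TaqMan qRT-PCR, normalized to ACTB, GAPDH and POLR2A, with bidirectional fitting versus DMSO.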
# [12] = read-out: Lipoprotein lipase (LPL), LPL (gene 4023); assay: LTEA_HepaRG_LPL: Life Technologies and Expression Analysis (LTEA) Assay for Lipoprotein lipase (LPL) using HepaRG (AID 2283515)
# Method in brief: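 Differentiated human HepaRG cells in serum-free induction medium were exposed in duplicate for 48 h to eight half-log concentrations (top 100 uM) in 0.5% DMSO. LPL mRNA was quantified by TaqMan qRT-PCR, normalized to ACTB, GAPDH and POLR2A.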
# [13] = read-out: MicroRNA 122 (MIR122), gene 406906; assay: LTEA_HepaRG_MIR122: Life Technologies and Expression Analysis (LTEA) Assay for MicroRNA 122 (MIR122) using HepaRG (AID 2283516); further: the transcript read is the microRNA miR-122
# Method in brief: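 HepaRG, 48 h exposure, 8-pt half-log from 100 uM, 0.5% DMSO; TaqMan qRT-PCR; bidirectional fit vs DMSO.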
# MYC, MYC (gene 4609) = assay: LTEA_HepaRG_MYC: Life Technologies and Expression Analysis (LTEA) Assay for MYC using HepaRG (AID 2283518)
# Method in brief: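 HepaRG, ~100,000 cells/well, collagen I; 48 h plating; serum-free induction medium; 48 h dosing, duplicate, 100 uM top, half-log, 0.5% DMSO; total RNA → qRT-PCR MYC; gain/loss fit vs DMSO.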
# [14] = read-out: matrix metalloproteinase-3 (MMP3), MMP3 (gene 4314); assay: LTEA_HepaRG_MMP3: Life Technologies and Expression Analysis (LTEA) Assay for matrix metalloproteinase-3 (MMP3) using HepaRG (AID 2283519)
# Method in brief: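 Differentiated human HepaRG cells, plated 48 h on collagen I, were exposed in duplicate for 48 h in serum-free induction medium to eight half-log concentrations up to 100 uM in 0.5% DMSO. MMP3 mRNA was quantified by TaqMan qRT-PCR, normalised to ACTB, GAPDH and POLR2A.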
# [15] = read-out: Paternally Expressed 10 (PEG10), PEG10 (gene 23089); assay: LTEA_HepaRG_PEG10: Life Technologies and Expression Analysis (LTEA) Assay for Paternally Expressed 10 (PEG10) using HepaRG (AID 2283520);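 on AC50: PEG10 transcript by qRT-PCR normalised to ACTB GAPDH and POLR2A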
# Method in brief: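 Chemicals tested on HepaRG cells for 48 h, highest concentration 100 uM. PEG10 expression assessed by qRT-PCR relative to DMSO control.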
# [16] = read-out: Nuclear factor NF-kappa-B p105 subunit (Homo sapiens) (UniProt P19838); assay: LTEA_HepaRG_NFKB1: Life Technologies and Expression Analysis (LTEA) Assay for Nuclear Factor Kappa B Subunit 1 (NFKB1) using HepaRG (AID 2283521);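 further: TaqMan qRT-PCR transcript normalised to ACTB GAPDH and POLR2A housekeeping genes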
# Method in brief: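 Differentiated human HepaRG cells were exposed for 48 h in serum-free induction medium to eight concentrations (top 100 uM, half-log steps, 0.5% DMSO), in duplicate. NFKB1 mRNA was measured by TaqMan qRT-PCR, normalized to ACTB/GAPDH/POLR2A, and fitted bidirectionally against DMSO.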
# [17] = read-out: Hypoxia-inducible factor 1-alpha (Homo sapiens) (UniProt Q16665); assay: LTEA_HepaRG_HIF1A: Life Technologies and Expression Analysis (LTEA) Assay for Hypoxia-inducible factor 1 (HIF1A) Trancription factor using HepaRG (AID 2283503)
# Method in brief: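 HepaRG, 48 h exposure, 8-pt half-log series from 100 uM, 0.5% DMSO vehicle, duplicates. Readout: HIF1A transcript by qRT-PCR (Fluidigm array), housekeeping-normalised. Bidirectional curve fit vs DMSO baseline.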
# [18] = read-out: matrix metalloproteinase-10 (MMP10), MMP10 (gene 4319); assay: LTEA_HepaRG_MMP10: Life Technologies and Expression Analysis (LTEA) Assay for matrix metalloproteinase-10 (MMP10) using HepaRG (AID 2283517)
# Method in brief: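 HepaRG, collagen I, ~100,000 cells/well; serum-free induction medium; 48 h exposure, duplicate, 8-pt half-log to 100 uM, 0.5% DMSO. Readout: TaqMan qRT-PCR, normalized to ACTB/GAPDH/POLR2A; bidirectional fit vs DMSO.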
# Sequence of Nuclear factor NF-kappa-B p105 subunit (Homo sapiens) (P19838 whole entry, looked up): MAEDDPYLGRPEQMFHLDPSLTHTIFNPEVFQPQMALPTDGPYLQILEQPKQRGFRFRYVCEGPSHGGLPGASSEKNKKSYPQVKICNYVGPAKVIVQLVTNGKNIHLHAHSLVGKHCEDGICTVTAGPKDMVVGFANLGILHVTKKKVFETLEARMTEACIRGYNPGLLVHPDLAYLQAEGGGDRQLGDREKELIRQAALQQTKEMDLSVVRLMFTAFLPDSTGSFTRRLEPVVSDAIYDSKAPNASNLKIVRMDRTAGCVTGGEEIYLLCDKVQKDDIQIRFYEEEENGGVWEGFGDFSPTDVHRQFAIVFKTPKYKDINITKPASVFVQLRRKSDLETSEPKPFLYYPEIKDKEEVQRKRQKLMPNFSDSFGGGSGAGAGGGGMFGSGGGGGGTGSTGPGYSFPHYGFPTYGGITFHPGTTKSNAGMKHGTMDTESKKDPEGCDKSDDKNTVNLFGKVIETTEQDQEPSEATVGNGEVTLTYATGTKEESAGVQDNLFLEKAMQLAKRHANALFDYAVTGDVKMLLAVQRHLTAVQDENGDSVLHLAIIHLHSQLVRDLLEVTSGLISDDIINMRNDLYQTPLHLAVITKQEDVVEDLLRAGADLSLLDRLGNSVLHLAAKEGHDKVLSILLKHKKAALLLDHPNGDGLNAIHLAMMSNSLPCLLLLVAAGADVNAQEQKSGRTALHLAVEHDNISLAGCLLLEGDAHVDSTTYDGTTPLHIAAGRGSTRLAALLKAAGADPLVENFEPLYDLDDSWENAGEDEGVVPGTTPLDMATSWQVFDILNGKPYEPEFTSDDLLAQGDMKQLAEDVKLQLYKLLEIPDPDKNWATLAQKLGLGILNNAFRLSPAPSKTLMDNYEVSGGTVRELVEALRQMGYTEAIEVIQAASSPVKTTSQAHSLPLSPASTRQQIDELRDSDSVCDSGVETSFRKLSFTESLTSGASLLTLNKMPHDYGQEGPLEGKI
# Sequence of Hypoxia-inducible factor 1-alpha (Homo sapiens) (Q16665 whole entry, looked up): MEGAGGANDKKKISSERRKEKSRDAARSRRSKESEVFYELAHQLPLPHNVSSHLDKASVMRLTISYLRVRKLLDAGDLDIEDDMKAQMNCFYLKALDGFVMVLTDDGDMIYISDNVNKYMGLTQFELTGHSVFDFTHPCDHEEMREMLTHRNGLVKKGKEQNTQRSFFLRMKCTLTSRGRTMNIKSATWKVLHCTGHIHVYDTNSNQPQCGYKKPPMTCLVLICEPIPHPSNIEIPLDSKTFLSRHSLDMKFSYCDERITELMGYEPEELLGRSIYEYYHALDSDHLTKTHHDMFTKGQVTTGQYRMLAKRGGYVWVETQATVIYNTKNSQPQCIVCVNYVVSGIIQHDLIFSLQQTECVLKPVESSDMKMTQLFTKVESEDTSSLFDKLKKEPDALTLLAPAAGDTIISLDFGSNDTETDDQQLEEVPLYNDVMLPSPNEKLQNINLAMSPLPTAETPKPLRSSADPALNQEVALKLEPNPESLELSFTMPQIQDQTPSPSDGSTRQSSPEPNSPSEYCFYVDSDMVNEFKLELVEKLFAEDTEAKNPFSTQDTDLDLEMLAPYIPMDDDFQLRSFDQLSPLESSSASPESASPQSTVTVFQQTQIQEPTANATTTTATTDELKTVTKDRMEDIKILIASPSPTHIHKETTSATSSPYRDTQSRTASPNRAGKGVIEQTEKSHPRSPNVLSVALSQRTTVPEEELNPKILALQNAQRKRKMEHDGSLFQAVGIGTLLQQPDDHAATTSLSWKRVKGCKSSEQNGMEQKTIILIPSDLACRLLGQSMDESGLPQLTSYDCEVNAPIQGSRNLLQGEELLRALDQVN
smiles,measurement,setting,value
Clc1ccccc1C(c1ccccc1)(c1ccccc1)n1ccnc1,outcome,[1],inactive
same,AC50,[2],24.3 µM (active)
same,AC50,HGF (gene 3082),26.7 µM (active)
same,AC50,[3],15.8 µM (active)
same,AC50,[4],90.6 µM (active)
same,AC50,[5],16.7 µM (active)
same,AC50,[6],88.6 µM (active)
same,AC50,[7],93 µM (active)
same,outcome,[8],inactive
same,AC50,[9],20.2 µM (active)
same,AC50,[10],66 µM (active)
same,AC50,[11],93.1 µM (active)
same,AC50,[12],89.8 µM (active)
same,AC50,[13],17.3 µM (active)
same,AC50,"MYC, MYC (gene 4609)",20.5 µM (active)
same,outcome,[14],inactive
same,outcome,[15],inactive
same,outcome,[16],inactive
O=C1CCC(C2CCCCC2)CC1,outcome,[1],inactive
same,outcome,[17],inactive
same,outcome,[2],inactive
same,outcome,HGF (gene 3082),inactive
same,outcome,[3],inactive
same,outcome,[4],inactive
same,outcome,[5],inactive
same,outcome,[6],inactive
same,outcome,[7],inactive
same,outcome,[8],inactive
same,outcome,[9],inactive
same,outcome,[10],inactive
same,outcome,[11],inactive
same,outcome,[12],inactive
same,outcome,[13],inactive
same,outcome,[18],inactive
same,outcome,"MYC, MYC (gene 4609)",inactive
same,outcome,[14],inactive
same,outcome,[15],inactive
same,outcome,[16],inactive
O=C(OCCCCCCOC(=O)c1ccccc1)c1ccccc1,outcome,[1],inactive
same,outcome,[17],inactive
same,outcome,[2],inactive
same,outcome,HGF (gene 3082),inactive
same,outcome,[3],inactive
same,outcome,[4],inactive
same,outcome,[5],inactive
same,outcome,[6],inactive
same,outcome,[7],inactive
same,outcome,[8],inactive
same,outcome,[9],inactive
same,outcome,[10],inactive
same,outcome,[11],inactive
same,outcome,[12],inactive
same,outcome,[13],inactive
same,outcome,"MYC, MYC (gene 4609)",inactive
same,outcome,[14],inactive
same,outcome,[15],inactive
same,outcome,[16],inactive
OC12N=C(c3ccccc3)SC1Cc1cc(Cl)ccc12 (configuration not stated),outcome,[17],inactive
same,AC50,[2],20 µM (active)
same,outcome,HGF (gene 3082),inactive
same,AC50,[3],13.3 µM (active)
same,outcome,[4],inactive
same,AC50,[5],13 µM (active)
same,outcome,[6],inactive
same,AC50,[7],1.78 µM (active)
same,outcome,[8],inactive
same,AC50,[9],16.5 µM (active)
same,outcome,[10],inactive
same,AC50,[11],17 µM (active)
same,AC50,[12],1.52 µM (active)
same,AC50,[13],12.1 µM (active)
same,AC50,[18],72.8 µM (active)
same,AC50,"MYC, MYC (gene 4609)",16.1 µM (active)
same,outcome,[14],inactive
same,AC50,[15],11.8 µM (active)
CC(C)(c1cc(Br)c(O)c(Br)c1)c1cc(Br)c(O)c(Br)c1,AC50,[1],88.6 µM (active)
same,AC50,[17],74 µM (active)
same,AC50,[2],89.2 µM (active)
same,outcome,HGF (gene 3082),inactive
same,AC50,[3],77 µM (active)
same,AC50,[4],74.5 µM (active)
same,AC50,[5],69.1 µM (active)
same,AC50,[6],75.5 µM (active)
same,outcome,[7],inactive
same,outcome,[8],inactive
same,outcome,[9],inactive
same,AC50,[10],94.7 µM (active)
same,outcome,[11],inactive
same,AC50,[12],84.5 µM (active)
same,outcome,[13],inactive
same,AC50,"MYC, MYC (gene 4609)",89.5 µM (active)
same,outcome,[14],inactive
same,outcome,[15],inactive
same,outcome,[16],inactive
Cc1ccc(C(C)C)cc1,outcome,[17],inactive
same,outcome,[2],inactive
same,outcome,HGF (gene 3082),inactive
same,outcome,[3],inactive
same,outcome,[4],inactive
same,outcome,[5],inactive
same,outcome,[6],inactive
same,outcome,[7],inactive
same,outcome,[8],inactive
same,outcome,[9],inactive
same,outcome,[10],inactive
same,outcome,[11],inactive
same,outcome,[12],inactive
same,outcome,[13],inactive
same,outcome,[18],inactive
same,outcome,"MYC, MYC (gene 4609)",inactive
same,outcome,[14],inactive
same,outcome,[15],inactive
